HT1080NT lethal – qHTS for induction of synthetic lethality in tumor cells producing 2HG: qHTS for the HT-1080-NT fibrosarcoma cell line; 1.6% of 360,000 active; Potency, µM (series often up to 46.1 µM), usual class: cytotoxic; AID 686970, 2013; HT-1080-NT fibrosarcoma viability, CellTiter-Glo ATP luminescence, 48 h;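 further: NT is the 2HG producing partner of a matched IDH1 knockdown line; nearly all actives have a fitted effect of over 55% in size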
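Fibrosarcoma NT cells, 750 per well in 5% FBS RPMI, were exposed to compound for 48 hours. Viability: CellTiter-Glo luminescence.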
IL1B secr inh – qHTS for Inhibitors of Inflammasome Signaling: IL-1-beta AlphaLISA Primary Screen. THP-1 LPS/ATP IL-1B secretion, AlphaLISA, 16 h; hits give low values. activity change, % at 57.5 µM. 4.7% of 360,000 active. AID 743279, 2014; in the data active means activity change below about -50%; inconclusive means mostly about -30% to -49%
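Secreted IL-1B measured by AlphaLISA bead assay after 16 h compound exposure of THP-1 cells; compounds (final up to 57.5 uM) added 1 h before LPS (250 ng/mL) and ATP (1.25 mM) stimulation; lower signal means less secretion.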
12-LOX inh – Primary qHTS assay for inhibitors of human arachidonate 12S-lipoxygenase (ALOX12): Round 2; Polyunsaturated fatty acid lipoxygenase ALOX12 (Homo sapiens), P18054; purified 12hLO, xylenol orange hydroperoxide absorbance; Potency, µM (top dose mostly 108 µM), usual class: inhibitors; 1.1% of 580,000 active
Target sequence (P18054 whole entry, looked up): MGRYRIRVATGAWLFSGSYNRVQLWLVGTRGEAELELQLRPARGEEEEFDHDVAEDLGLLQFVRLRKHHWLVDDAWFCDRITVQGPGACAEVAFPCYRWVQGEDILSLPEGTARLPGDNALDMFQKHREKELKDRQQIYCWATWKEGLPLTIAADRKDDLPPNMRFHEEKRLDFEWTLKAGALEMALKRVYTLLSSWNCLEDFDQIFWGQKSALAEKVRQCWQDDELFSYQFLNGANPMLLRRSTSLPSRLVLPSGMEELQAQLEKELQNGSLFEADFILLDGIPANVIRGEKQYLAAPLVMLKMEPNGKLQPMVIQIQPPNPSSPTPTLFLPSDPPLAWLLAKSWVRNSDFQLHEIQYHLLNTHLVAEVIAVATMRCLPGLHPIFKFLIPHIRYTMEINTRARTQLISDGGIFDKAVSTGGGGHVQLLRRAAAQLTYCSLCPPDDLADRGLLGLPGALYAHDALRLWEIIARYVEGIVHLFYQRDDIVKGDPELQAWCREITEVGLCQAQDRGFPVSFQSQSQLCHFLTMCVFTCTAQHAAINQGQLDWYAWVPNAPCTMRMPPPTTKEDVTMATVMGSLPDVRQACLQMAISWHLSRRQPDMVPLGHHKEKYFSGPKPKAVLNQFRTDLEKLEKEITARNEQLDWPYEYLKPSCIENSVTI
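Hydroperoxide product was detected by ferrous iron/xylenol orange as the 573 to 405 nm absorbance ratio. Arachidonic acid at 40 uM (final) was turned over for 30 min at room temperature by 150 nM human 12hLO, pH 7.0 Hepes buffer, after 15 min compound preincubation.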
TDP1 cell noCPT – qHTS for Inhibitors of human tyrosyl-DNA phosphodiesterase 1 (TDP1): qHTS in cells in absence of CPT | 15% of 420,000 active | Potency, µM (titrated, usually from 46.2 µM), most hits filed as inhibitors | DT40 Tdp1-/- hTDP1 cells, no CPT, ATP luminescence, 48 h | AID 686978, 2013; further: nearly all actives have a fitted effect of over 55% in size
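Chicken DT40 Tdp1-/- cells stably complemented with human TDP1 were seeded at 400 cells/well with DMSO in place of 20 nM camptothecin. After compound pinning, cells grew at least 48 hr at 37 °C; viability read by CellTiter-Glo luminescence.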
TDP1 cell CPT – qHTS for Inhibitors of human tyrosyl-DNA phosphodiesterase 1 (TDP1): qHTS in cells in presence of CPT. chicken DT40 Tdp1-/-;hTDP1 cells + 20 nM CPT, ATP luminescence, 48 h. Potency, µM (series often up to 46.2 µM), usual class: inhibitors. 12% of 420,000 active. AID 686979, 2013; further: nearly all actives have a fitted effect of over 55% in size
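Chicken DT40 Tdp1-/- cells stably complemented with human TDP1 were seeded at 400 cells/well in medium containing 20 nM camptothecin, exposed to pin-transferred compounds, and grown at 37 °C for at least 48 hr. Viability was read as ATP luminescence.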
HT1080 IDH1KD tx – qHTS for induction of synthetic lethality in tumor cells producing 2HG: qHTS for the HT-1080-IDH1KD cell line; HT-1080 IDH1 knockdown viability, ATP luminescence, 48 h; Potency, µM (series often up to 46.1 µM), hits mostly cytotoxic; 2% of 360,000 active; AID 686971, 2013
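In this qHTS, HT-1080 cells depleted of IDH1 are exposed for 48 h at 37 °C to compound titrations. Toxicity is scored from CellTiter-Glo luminescence, with DMSO as full viability and medium alone as none.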
Numbers stand for hits; 0 = inactive; ? = inconclusive; - = not tested or not shown. This is one part of a sample in which hits are shown more often than they occur. Unless noted, the call rests on the fitted dose curve; in most records, active means well fitted curve in the direction sought with a large enough effect; inconclusive means small, poorly fitted or top-dose-only effect, or another doubt; inactive means no such curve, though single readings can be large; an effect the other way counts as inactive or inconclusive.

SMILES | HT1080NT lethal | IL1B secr inh | 12-LOX inh | TDP1 cell noCPT | TDP1 cell CPT | HT1080 IDH1KD tx
O=C(O)c1cc(-c2ccco2)[nH]n1 | 0 | 0 | 0 | 0 | 0 | 0
COc1ccccc1N1CCN(CC(=O)c2c(C)[nH]c3cc(C)ccc23)CC1 | 0 | 0 | ? | 18µM | ? | 0
CN1CCN(Cc2cc(Cl)c3cccnc3c2OC(=O)c2cccs2)CC1 | 0 | 0 | 0 | 4.61µM | 4.61µM | 0
CCCCCC(=O)N1C[C@H](O)[C@@H](n2cc(-c3ccc(F)cc3)nn2)C[C@@H]1c1ccc(OC)cc1 | 0 | ? | ? | ? | ? | 0
Cc1c(C)c2cc3c(c(C)c2oc1=O)OCN(CCc1ccccc1)C3 | - | - | 0 | ? | 13µM | -
COc1ccc(NC(=S)N(CCCN2CCCC2)Cc2cccn2Cc2ccc(Cl)cc2)cc1Cl | ? | -51.6 | 0 | 20.6µM | 14.6µM | ?
CCN1CCN(C(=O)c2ccc3c(c2)N(Cc2cccc(Cl)c2)C(=O)c2ccccc2S3=O)CC1 (stereo not given) | - | - | ? | 21µM | ? | -
COc1ccc(NC(=O)c2oc3ccccc3c2NC(=O)c2cc(OC)c(OC)c(OC)c2)cc1 | - | - | 0 | 12µM | 21µM | -
CCN1C(C(=O)Nc2ncccn2)=C(O)c2ccccc2S1(=O)=O | - | - | 0 | - | - | -
CC(=O)Nc1nc2cc3c(cc2s1)OCCO3 | 0 | ? | 0 | 23µM | ? | 0
CC(=O)Nc1ccc(S(=O)(=O)Nc2nc3ccccc3nc2Nc2ccc(N)cc2)cc1 | 0 | 0 | 0 | 0 | 0 | 0
COc1cc(OC)cc(C(=O)Nc2cccc(-c3cn4ccsc4n3)c2)c1 | - | - | 0 | 18.4µM | 13µM | -
O=C(NCC1COc2ccccc2O1)c1cc(S(=O)(=O)N2CCOCC2)ccc1F (stereo not given) | 0 | 0 | 0 | 0 | 0 | 0
CCC(=O)Nc1ccc(C(=O)OCc2ccc(Cl)c(Cl)c2)cc1 | 0 | 0 | 0 | 0 | 0 | 0
COc1ccc(C(CNC(=O)CNC(C)(C)C)c2c[nH]c3ccccc23)cc1 (stereo not given) | - | - | 0 | - | - | -
COc1ccccc1N(C)S(=O)(=O)c1ccc(C(=O)NCc2ccc3c(c2)OCO3)cc1 | 0 | 0 | 0 | 23µM | 0 | 0
COc1ccc(C(CNC(=O)c2cccc(S(=O)(=O)N3CCCc4ccccc43)c2)N(C)C)cc1 (stereo not given) | 0 | -53.7 | 0 | ? | ? | ?
O=C(Nc1ccc(Cl)c([N+](=O)[O-])c1)c1ccc(NCCCN2CCOCC2)c([N+](=O)[O-])c1 | 0 | 0 | 0 | 2.3µM | 2.3µM | 0
COc1ccccc1Cc1c(-c2ccc(C)cc2)nc2c3ccccc3ccn12 | - | - | 0 | - | - | -
CC(C)c1ccc(NC(=O)CSc2nc3ccccc3nc2Cc2ccccc2)cc1 | - | - | 0 | 0 | ? | -
CC(=NNc1ccc([N+](=O)[O-])cn1)c1ccccc1 | 0 | 0 | 0 | 0 | 0 | 0
Cn1ccc2cc(C(=O)N3CCN(Cc4ccccc4)CC3)ccc21 | - | - | 0 | - | - | -
Cc1onc(-c2c(F)cccc2Cl)c1C(=O)O/N=C(\N)c1ccc([N+](=O)[O-])o1 | 0 | - | ? | 0 | 0 | 11.6µM
Cc1cccc(S(=O)(=O)N2CN(Cc3ccco3)c3nc4ccccc4nc32)c1 | 0 | 0 | ? | ? | 18.4µM | 0
COc1cc(CN2CCC(C(=O)NC(c3ccc(F)cc3)c3ncccc3C)CC2)cc(OC)c1 (stereo not given) | 0 | 0 | 0 | ? | 23µM | 0
SMILES | HT1080NT lethal | IL1B secr inh | 12-LOX inh | TDP1 cell noCPT | TDP1 cell CPT | HT1080 IDH1KD tx
CCc1ccc(C(=O)Oc2ccc(OC(=O)c3ccc(CC)cc3)c(-c3ccccc3)c2)cc1 | - | - | 0 | - | - | -
COc1cc(-c2cnc3c(NC(C)=O)cc(-c4ccccc4CN(C)C)cn23)cc(OC)c1OC | ? | 0 | 0 | 18µM | 23µM | ?
COc1ccc(CS(=O)c2nc(C)cc(C)c2S(C)(=O)=O)cc1 (stereo not given) | 0 | 0 | 0 | 0 | 0 | 0
Cc1ccccc1-c1nc(NC2CCNCC2)c2ccccc2n1 | - | - | ? | 11.6µM | 13µM | -
O=C(Nc1nnc(C2CCCCC2)s1)C1CCN(C(=O)c2cccc(F)c2)CC1 | - | - | 0 | - | - | -
CC(=O)N1C(=O)COC[C@@H]1[C@H](O)c1ccc(NC(=O)C2CCC2)cc1 | - | - | 0 | - | - | -
Cc1nn(C)c(C)c1CNCc1ccnc(N2CCOCC2)c1 | - | - | 11.2µM | - | - | -
CC(=O)Nc1cccc(Oc2nc(NC(C)C)nc3cc(-c4ccccc4)sc23)c1 | ? | -63 | 0 | ? | ? | ?
CC(=O)c1ccc(NC(=O)c2ccc3c(c2)N(Cc2cccc(Cl)c2)C(=O)c2ccccc2S3=O)cc1 (stereo not given) | - | - | 0 | ? | ? | -
Cc1oc(-c2ccccc2Cl)nc1CS(=O)CC(=O)N1CCN(c2cccc(C(F)(F)F)c2)CC1 (stereo not given) | - | - | 0 | 13µM | 9.2µM | -
C=CC[n+]1c(-c2ccc(Cl)cc2Cl)csc1Nc1c(C)n(C)n(-c2ccccc2)c1=O | 20.6µM | -80.0 | ? | 3.66µM | 5.17µM | 14.6µM
COc1cccc(CN(C)CC(C)N2CCOCC2)c1O (stereo not given) | - | - | 0 | - | - | -
CC12CCC(C(=O)N(CSC(=S)N/N=C\c3ccccc3Cl)C1=O)C2(C)C (stereo not given) | 0 | 0 | ? | ? | 0 | 0
C(#CCN1CCN(C(c2ccccc2)c2ccccc2)CC1)COCCOCc1ccccc1 | - | - | 0 | - | - | -
COc1cccc(CNc2nc(Cl)nc3nc[nH]c23)c1 | - | - | - | 7.9µM | 16µM | -
O=C(CSc1oc(-c2cccs2)nc1S(=O)(=O)c1ccccc1)Nc1ccc(F)cc1 | - | - | 0 | ? | 16µM | -
O=C(Cc1cccs1)N1CCCC(CN2CCOCC2)CC1 (stereo not given) | - | - | 0 | - | - | -
CC1CCCN(C(=O)C2CCN(c3nc(-c4ccccc4)nc4c3CCC4)CC2)C1 (stereo not given) | 0 | 0 | 0 | 23µM | ? | 0
O=C1CC(c2ccco2)CC2=C1C1c3ccccc3C(=O)N1c1ccccc1N2 (stereo not given) | ? | -94 | 0 | 23µM | ? | ?
COc1ccccc1Nc1nc(N)nc(CCl)n1 | 23µM | -100 | 0 | 13µM | 18µM | 12µM
COc1cc(NC(=O)C23CCCC=C2N(c2ccccc2)C(=O)CC3)cc(OC)c1 (stereo not given) | - | - | 0 | - | - | -
O=C1c2ccccc2C(c2nnnn2-c2ccc3c(c2)OCCO3)N1Cc1cccnc1 (stereo not given) | 0 | 0 | 0 | ? | 0 | 0
COc1ccc2c(=O)cc(C(F)(F)C(F)(F)F)oc2c1 | 0 | 0 | 0 | 0 | 0 | 0
